Results filed as inconclusive are left out. Values without a mark were called inactive. The source made the active and inactive calls. The call rests on the fitted dose curve.
experiment: qHTS for Inhibitors of the Functional Ribonucleoprotein Complex (vRNP) of Lymphocytic Choriomeningitis Arenaviruses (LCMV): LCMV Confirmatory Screen - GLuc reporter signal; details: LCMV minigenome vRNP, Gaussia luciferase reporter; series mostly up to 53.9 µM

SMILES | Potency | activity change, negative = inhibition
CC1OC(=O)[C@@H](C(C)C)NC(=O)C(C(C)C)OC(=O)[C@H](C(C)C)NC(=O)C(C)OC(=O)[C@@H](C(C)C)NC(=O)C(C(C)C)OC(=O)[C@H](C(C)C)NC(=O)C(C)OC(=O)[C@@H](C(C)C)NC(=O)C(C(C)C)OC(=O)[C@H](C(C)C)NC1=O (some centres not stated) | 0.153 µM (active) | 
CC(O)(P(=O)(O)O)P(=O)(O)O | inactive | 
S=C(NCc1ccc2c(c1)OCO2)N1CCN(c2ncnc3c2oc2ccccc23)CC1 | 2.22 µM (active) | 
CO/C=C(/C(=O)OC)c1ccccc1Oc1cc(Oc2ccccc2C#N)ncn1 | 4.98 µM (active) | 
CCCCC[C@H](O)/C=C/C=C/C/C=C\CCCC(=O)O |  | 4.12% [at 0.666 µM]
COc1ccc2c(c1OC)CN1CCc3cc4c(cc3C1C2)OCO4 (configuration not stated) | 24.3 µM (active) | 
C=C(C)C1Cc2c(ccc3c2OC2COc4cc(OC)c(OC)cc4C2C3=O)O1 (configuration not stated) | 0.0153 µM (active) | 
Cc1ncc([N+](=O)[O-])n1CC(C)O (configuration not stated) | inactive | 
NC(=O)N/N=C/c1ccc([N+](=O)[O-])o1 | 24.3 µM (active) | 
CC(=O)[C@H]1CC[C@H]2[C@@H]3CCC4=CC(=O)CC[C@]4(C)[C@H]3CC[C@]12C | 24.3 µM (active) | 
CC12C(=O)OC(=O)C1(C)C1CCC2O1 (configuration not stated) | 9.68 µM (active) | 
Cn1cc(-c2ccncc2)c(-c2ccc(OCc3ccc4ccccc4n3)cc2)n1 | 24.3 µM (active) | 
CCC[C@H](N[C@@H](C)C(=O)N1[C@@H]2CCCC[C@H]2C[C@H]1C(=O)O)C(=O)OCC | inactive | 
O=C(Nc1ccccc1)c1cc([N+](=O)[O-])ccc1Cl | 24.3 µM (active) | 
CC(O)C(O)[C@H]1CNc2nc(N)[nH]c(=O)c2N1 (some centres not stated) | inactive | 
COCCOC(=O)C1=C(C)NC(C)=C(C(=O)OC/C=C/c2ccccc2)C1c1cccc([N+](=O)[O-])c1 (configuration not stated) | 21.7 µM (active) | 
Fc1ccc(CNc2ncnc3ccc(F)cc23)cc1 | 8.63 µM (active) | 
Nc1ccc([N+](=O)[O-])cc1O | 62.7 µM (active) | 
N#CC(=C(\N)Sc1ccccc1N)/C(C#N)=C(/N)Sc1ccccc1N | 27.3 µM (active) | 
COc1cc2c(cc1OC)CC(=O)N(CCCN(C)C[C@H]1Cc3cc(OC)c(OC)cc31)CC2 | inactive | 
O=C1Cc2cc(CCN3CCN(c4nsc5ccccc45)CC3)c(Cl)cc2N1 | inactive | 
C=C(C)[C@H]1Cc2c(ccc3c2O[C@@H]2COc4cc(OC)c(OC)cc4[C@@H]2C3=O)O1 | 0.0544 µM (active) | 
CCCCCC[C@H]1C(=O)O[C@H](C)[C@H](NC(=O)c2cccc(NC=O)c2O)C(=O)O[C@@H](C)[C@@H]1OC(=O)CC(C)C | 0.0343 µM (active) | 
CC(=O)OCC(=O)[C@@]12N=C(C)O[C@H]1C[C@H]1[C@@H]3CCC4=CC(=O)C=C[C@]4(C)[C@@H]3[C@@H](O)C[C@@]12C | inactive | 
FC(F)(F)c1ccc(C=Cc2nc(COc3ccc(CCCCn4ccnn4)cc3)co2)cc1 | 0.0153 µM (active) | 
O=C1c2ccccc2-n2c1nc1ccccc1c2=O | 1.22 µM (active) | 
O=C(Nc1ccc([N+](=O)[O-])cc1Cl)c1cc(Cl)ccc1O | 0.863 µM (active) | 

— PubChem BioAssay AID1347084 (National Center for Advancing Translational Sciences (NCATS), 2019)
